Results on 15 molecules are retold here after PubChem BioAssay.

Activity calls are given as the source filed them.

One assay deals with Albumin (Bos taurus) (UniProt P02769). The experiment in a line: compounds binding labelled BSA control protein – biochemical, small-molecule microarray, Alexa647 label, 635/667 nm fluorescence, artefact control for SMM control protein annotation, profiling panel (AID 1118).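 Also: score merges 667 nm emission intensity and signal-to-noise per printed compound spot.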 Conditions: BSA-A647 binding, fluorescence 635 nm, higher = more signal.
Albumin (Bos taurus), sequence (P02769 whole entry, looked up): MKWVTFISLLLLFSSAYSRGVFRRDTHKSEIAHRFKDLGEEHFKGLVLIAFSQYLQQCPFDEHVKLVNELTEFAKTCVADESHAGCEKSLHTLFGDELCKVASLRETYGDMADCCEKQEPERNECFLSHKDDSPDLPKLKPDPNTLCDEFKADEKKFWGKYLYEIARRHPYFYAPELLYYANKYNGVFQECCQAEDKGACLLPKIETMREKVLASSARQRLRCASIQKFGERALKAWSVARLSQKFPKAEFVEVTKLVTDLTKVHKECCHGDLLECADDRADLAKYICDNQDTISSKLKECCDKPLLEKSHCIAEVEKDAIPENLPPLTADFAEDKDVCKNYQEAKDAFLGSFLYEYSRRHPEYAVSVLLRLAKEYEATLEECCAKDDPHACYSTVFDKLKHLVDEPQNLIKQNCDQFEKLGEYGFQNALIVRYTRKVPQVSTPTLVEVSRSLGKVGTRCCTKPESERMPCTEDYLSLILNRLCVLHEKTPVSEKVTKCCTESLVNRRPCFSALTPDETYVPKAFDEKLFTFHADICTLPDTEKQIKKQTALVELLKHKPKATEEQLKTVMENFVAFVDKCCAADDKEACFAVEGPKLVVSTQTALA
A short description of assay [1]: probe aXIP binding to arrayed compounds – biochemical, NeuroSMM set, 635/667 nm fluorescence, primary screen (AID 1119).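 Also: probe is the protein aXip251-270 applied at 1 µg/mL to compound-printed slides; binding of probe to printed compounds measured as 667 nm fluorescence plus signal to noise.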 The conditions noted are these: small-molecule microarray, higher = more signal, called active from +8 up or from −8 down.
Assay [2] is described as follows: probe aNOTCH3 binding on compound microarray – biochemical, small-molecule microarray, 635/667 nm fluorescence, primary screen (AID 1120).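 Also: probe is a biotin-tagged antibody raised against NOTCH3 rather than NOTCH3 protein; score merges spot fluorescence near 667 nm with spot signal to noise.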 Conditions: higher = more signal.
Assay [3] can be described thus: probe aNOTCH2 binding on compound microarray – biochemical, small-molecule microarray, 635/667 nm fluorescence, primary screen (AID 1121).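 Also: score merges feature fluorescence read at 667 nm with its signal to noise.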 The conditions noted are these: higher = more signal.
The target in assay [4] is Carbonic anhydrase 2 (Homo sapiens) (UniProt P00918). Briefly: compounds binding carbonic anhydrase 2 – biochemical, small-molecule microarray, Alexa647-labelled CAII, profiling panel (AID 1122). Conditions: CAII-A647 binding fluorescence, higher = more signal.
Assay [5] can be described thus: COS7 lysate on small-molecule microarray, probe aHis, 635 nm (AID 1123).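 Also: z-score combines 667nm fluorescence intensity with signal-to-noise per printed compound spot.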 The conditions noted are these: COS7 cell lysate, fluorescence, higher = more signal.
Assay [6] in a line: probe aLAP1 signal on lysate-treated microarray – cell lysate, small-molecule microarray, COS7 lysate, primary screen (AID 1124).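 Also: lysate comes from COS7 cells expressing LAP1 and is applied at 0.3 µg/mL; score merges spot fluorescence near 667 nm with signal-to-noise over triplicate slides.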 Conditions: probe aLAP1, fluorescence, higher = more signal.
In a further assay the test system is Sam68 (KHDRBS1). Briefly: compounds binding KHDRBS1 protein – biochemical, small-molecule microarray, 635 nm fluorescence, primary screen (AID 1125).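 Also: score merges 667 nm channel intensity with signal to noise over triplicate slides.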 Conditions: higher = more signal.
Assay [7] relates to Chordin-like protein 2 (CHRDL2). The experiment in a line: compounds binding chordin-like 2 – biochemical, small-molecule microarray, 635 nm fluorescence, primary screen (AID 1126).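 Also: printed compound slides probed with Chrdl2 protein at 4 µg/mL for 1 h at 4 C; score merges 667 nm emission intensity with signal to noise over three replicate slides.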 The conditions noted are these: fluorescence 635 nm, higher = more signal.
Assay [8] deals with Concanavalin-A (Canavalia ensiformis) (UniProt P02866). The experiment in a line: compounds binding concanavalin A lectin – biochemical, small-molecule microarray, Alexa647 label, 635 nm, artefact control for SMM control protein annotation, primary screen (AID 1127).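 Also: z combines 667 nm emission intensity with signal-to-noise across three replicate slides.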 Conditions: ConA-A647 binding fluorescence, higher = more signal.
Concanavalin-A (Canavalia ensiformis), sequence (P02866 whole entry, looked up): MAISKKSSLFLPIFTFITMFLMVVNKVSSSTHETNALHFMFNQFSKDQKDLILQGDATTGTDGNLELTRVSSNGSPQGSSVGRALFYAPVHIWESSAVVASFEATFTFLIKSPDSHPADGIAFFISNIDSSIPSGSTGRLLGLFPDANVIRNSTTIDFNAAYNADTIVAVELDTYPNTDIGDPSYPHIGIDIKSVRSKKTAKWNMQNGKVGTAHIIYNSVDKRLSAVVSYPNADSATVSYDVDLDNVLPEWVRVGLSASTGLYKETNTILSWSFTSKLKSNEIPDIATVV

Take `COC(=O)CC=C[C@H](C)[C@H](CO)NS(=O)(=O)c1ccc(C)cc1`: the composite z-score with Albumin (Bos taurus) was -0.333; in [2], 0.0522; in [3], -0.13; in assay [4], 0.131; in assay [5] it was -0.0961; in assay [6] it was 0.121. For the same molecule, the results for the composite z-score (in the assay with Sam68 (KHDRBS1); in [7]; in assay [8]) were 0.217, 0.91 and 0.579, respectively. Besides, the composite Z-score in assay [1] was 0.755 (inactive).
On to `O=C1[C@H]2[C@H]3[C@H](O)[C@H](O)CC(=NO[C@@H]4O[C@H](CO)[C@@H](O)[C@H](O)[C@H]4O)[C@H]3CC[C@H]2C(=O)N1Cc1ccc2c(c1)OCO2`, for which the composite z-score was 0.861 with Albumin (Bos taurus); -0.0984 in [2]; -0.106 in assay [3]; 0.173 in [4]; 1.42 in assay [5]; 0.0185 in assay [6]. Further, the composite z-score in the assay on Sam68 (KHDRBS1) was 0.89; in [7] it was -0.575; in assay [8], 0.619. The composite Z-score in [1] is -0.161 (inactive).
As to `O=C1[C@H]2[C@H]3[C@H](O)[C@H](O)CC(=NOC[C@@H](O)COCc4ccco4)[C@@H]3CC[C@H]2C(=O)N1c1ccc(F)cc1F`, the composite z-score in the assay with Albumin (Bos taurus) was -0.126; in [2], -0.205; in assay [3] it was -0.14; in [4], -0.438; in assay [5] it was -1.08; in assay [6], 0.0425. For the same molecule, the composite z-score in the assay with Sam68 (KHDRBS1) is 0.235; in [7] it was 1.38; in assay [8], -0.359. Besides, the composite Z-score in assay [1] was -0.397 (inactive).
Turning to `CC(C)c1ccc(NN2C(C(O)c3ccc4c(c3)OCO4)C=CC3C(=O)N(c4ccccc4)C(=O)C32)cc1` (stereo not given), the composite z-score with Albumin (Bos taurus) is 1; in assay [2], 0.166; in assay [3] it was -0.0267; in assay [4], 0.564; in [5] it was 2.6; in assay [6], 0.738. Further, the values for the composite z-score (in the assay on Sam68 (KHDRBS1); in assay [7]; in assay [8]) were 1.29, -0.0586 and 1.18, respectively. Besides, the composite Z-score in assay [1] was 0.491 (inactive).
For the molecule `COC(=O)[C@@]1(Cc2ccc(OC)cc2)[C@H]2c3cc(C(=O)N4CCCC4)n(Cc4cc(F)c(F)c(F)c4)c3C[C@H]2CN1C(=O)c1ccccc1`, the composite z-score came out at 1.04 with Albumin (Bos taurus); 1.69 in [2]; 0.882 in [3]; 0.765 in assay [4]; 3.06 in assay [5]; 1 in assay [6]. Moreover, the composite z-score with Sam68 (KHDRBS1) is 1.3; in [7] it was -0.593; in assay [8], 1.21. For the same molecule, the composite Z-score in [1] was 0.188 (inactive).
Regarding `COC(=O)CC=C[C@@H](C)[C@H](OC)c1ccccc1Br`, the composite z-score in the assay with Albumin (Bos taurus) was -0.335; in assay [2], 0.0985; in [3] it was -0.0684; in assay [4], -0.0896; in assay [5], -0.453; in assay [6] it was 0.1. The composite z-score was -0.0689 with Sam68 (KHDRBS1), 0.508 in [7] and -0.24 in assay [8]. For the same molecule, the composite Z-score in assay [1] was 0.0948 (inactive).
Regarding `CN1C(=O)C2C(C1=O)C1C=C(CCCO)C2C(c2ccc(CN3CCCC3)cc2)N1C` (stereo not given), the composite z-score was -0.356 with Albumin (Bos taurus); -0.068 in assay [2]; -0.0907 in assay [3]; -0.221 in assay [4]; -0.377 in assay [5]; 0.0357 in assay [6]. Also, the values for the composite z-score (in the assay with Sam68 (KHDRBS1); in assay [7]; in assay [8]) were 0.239, 0.0976 and -0.56, respectively. For the same molecule, in [1], the composite Z-score is -0.816 (inactive).
For `CO[C@H]1COC(=O)[C@@H]2CCCN2C(=O)CC=C[C@@H](C)[C@H](OC)COC(=O)CC=C[C@@H]1C`, the composite z-score in the assay with Albumin (Bos taurus) is -0.806; in assay [2], 0.0753; in [3], -0.0931; in [4] it was -0.235; in [5], -0.0693; in assay [6], 0.0482. The composite z-score in the assay with Sam68 (KHDRBS1) was 1.28; in assay [7] it was 1.38; in assay [8], -1.28. For the same molecule, in assay [1], the composite Z-score is 1.31 (inactive).
Consider `CCc1cc2c(nc1CC)CCN(CCC(C)=NO[C@@H](C)c1cc(-c3c(C)cc(C)cc3C)no1)C2`, for which the composite z-score is 0.417 with Albumin (Bos taurus); -0.146 in assay [2]; -0.0649 in assay [3]; -0.195 in assay [4]; 0.778 in assay [5]; -0.126 in assay [6]. Also, the results for the composite z-score (with Sam68 (KHDRBS1); in assay [7]; in assay [8]) were 0.353, -0.121 and 0.765, respectively. In addition, the composite Z-score in [1] was -0.128 (inactive).
Regarding `CCOC(=O)CCN1C(=O)[C@H]2[C@H]3[C@H](O)[C@H](O)CC(=NOC[C@@H](O)COCc4ccco4)[C@H]3CC[C@H]2C1=O`, the composite z-score is 0.494 in the assay with Albumin (Bos taurus); 0.0059 in assay [2]; -0.171 in assay [3]; 0.0762 in assay [4]; -0.128 in assay [5]; 0.0706 in [6]. The composite z-score in the assay on Sam68 (KHDRBS1) is 1.32; in [7], -0.173; in assay [8], 0.66. In addition, the composite Z-score in assay [1] is -0.0692 (inactive).
`COC(=O)c1c(CC[C@@H](CO)NC(=O)N[C@H](Cc2ccccc2)Cn2cc(-c3ccccc3N)nn2)oc(C(C)=O)c1C(=O)OC`: the composite z-score stood at 0.484 with Albumin (Bos taurus); 0.237 in assay [2]; 0.115 in assay [3]; 0.0874 in assay [4]; 1.31 in [5]; 0.481 in assay [6]. The results for the composite z-score (in the assay with Sam68 (KHDRBS1); in [7]; in [8]) were 0.938, 0.509 and -0.0831, respectively. Also, in assay [1], the composite Z-score is -0.202 (inactive).
Turning to `CC(C)(C)N1C(=O)[C@H]2[C@H]3[C@H](O)[C@H](O)CC(=NO[C@@H]4O[C@H](CO)[C@@H](O)[C@H](O)[C@H]4O)[C@@H]3CC[C@H]2C1=O`, the composite z-score with Albumin (Bos taurus) is -0.524; in assay [2], -0.059; in assay [3], -0.154; in assay [4], 0.361; in assay [5] it was 0.741; in assay [6], 0.649. The composite z-score in the assay with Sam68 (KHDRBS1) amounted to 1.24; in [7], 1.07; in [8], 0.0237. Also, the composite Z-score in [1] is 0.406 (inactive).
For the molecule `CN1C(=O)C2C=CC(C(O)c3ccc(I)cc3)N(NC(=O)OC(C)(C)C)C2C1=O` (stereo not given), the composite z-score came to 0.825 with Albumin (Bos taurus); 0.435 in assay [2]; 0.17 in [3]; 0.719 in [4]; 2.18 in assay [5]; 0.555 in assay [6]. Further, the composite z-score with Sam68 (KHDRBS1) was 1.31; in [7] it was -0.294; in [8] it was 0.898. The composite Z-score in assay [1] was -0.252 (inactive).
With `CCCNC(=O)OC[C@H]1O[C@H](CCON=C2[C@H]3CCn4c(=O)n(-c5ccccc5)c(=O)n4[C@H]3[C@H](O)[C@@H]3O[C@H]23)C=C[C@@H]1Oc1ccc(OC)cc1`, the composite z-score in the assay with Albumin (Bos taurus) was 0.704; in assay [2], -0.0377; in [3], -0.0444; in [4], 0.167; in assay [5], 0.73; in assay [6], 0.587. Besides, the composite z-score was found to be 0.522 with Sam68 (KHDRBS1), 0.318 in assay [7] and 0.216 in [8]. The composite Z-score in assay [1] is 2.63 (inactive).
Turning to `O=C1CCCC=C1C(O)CCOCc1ccccc1` (stereo not given), the composite z-score with Albumin (Bos taurus) is -0.492; in assay [2] it was -0.0072; in [3] it was -0.108; in assay [4], -0.0262; in assay [5], -0.202; in [6], -0.195. Besides, the composite z-score in the assay on Sam68 (KHDRBS1) is -0.887; in [7] it was 0.309; in [8], -0.299. Further, the composite Z-score in assay [1] was -0.32 (inactive).
